# According to the antibiotic and cytotoxicity screens of Wong et al. (2023):
# The whole screen tested about 39,000 compounds, of which about 1,500 (3.8%) were called active. The entries come from a sample that favours actives as a whole.
# Tested on: HSkMC (human skeletal muscle cells)
# Assay: cytotoxicity call (relative viability < 0.9)
# Details: 10 µM
row,Compound,cytotoxicity call
1,C[C@H](CO)N1C[C@H](C)[C@@H](CN(C)C(=O)c2cnccn2)Oc2ncc(C#CCC3CCCC3)cc2C1=O,inactive
2,C[C@H]1CCCCO[C@H](CN(C)Cc2ccc(Cl)c(Cl)c2)[C@@H](C)CN([C@@H](C)CO)C(=O)c2cc(NS(=O)(=O)c3ccccc3)ccc2O1,inactive
3,Nc1ccc(/C=C/C(=O)NCc2cc3cc(-c4ccc(C(=O)N5CCC(F)(F)CC5)cc4)cc(-c4ccc(F)cc4)c3o2)cn1,active
4,CC(=O)N[C@@H](Cc1ccccc1)C(=O)NN,inactive
5,C[C@H](CO)N1C[C@H](C)[C@@H](CN(C)Cc2ccc(C(F)(F)F)cc2)Oc2ccc(NC(=O)Nc3ccccc3)cc2CC1=O,inactive
6,COc1ccc(NC(=O)Nc2ccc3c(c2)C(=O)N([C@@H](C)CO)C[C@H](C)[C@H](CN(C)C(=O)C2CCCCC2)OCCCC[C@H](C)O3)cc1,inactive
7,O=C1CCCNc2ccc(Cl)cc21,inactive
8,COc1ccc(S(=O)(=O)Nc2ccc3c(c2)C(=O)N([C@H](C)CO)C[C@H](C)[C@H](CN(C)Cc2ccc(Cl)c(Cl)c2)O3)cc1,inactive
9,C[C@@H]1CN([C@H](C)CO)S(=O)(=O)c2ccc(C3=CCCC3)cc2O[C@H]1CN(C)S(=O)(=O)c1cn(C)cn1,inactive
10,C[C@@H]1CCCCO[C@@H](CN(C)CC2CCCCC2)[C@H](C)CN([C@@H](C)CO)C(=O)c2cc(NC(=O)Nc3cccc4ccccc34)ccc2O1,inactive
11,C1CCC(C(C[C@H]2CCCCN2)C2CCCCC2)CC1,inactive
12,Cc1c2oc3c(C)ccc(C(=O)OC(C)C4NC(=O)C(C(C)C)N(C)C(=O)CN(C)C(=O)C5CCCN5C(=O)C(C(C)C)NC4=O)c3nc-2c(C(=O)OC(C)C2NC(=O)C(C(C)C)N(C)C(=O)CN(C)C(=O)C3CCCN3C(=O)C(C(C)C)NC2=O)c(N)c1=O (stereo not given),inactive
13,Cc1onc(NS(=O)(=O)c2ccccc2-c2ccc(-c3ncco3)cc2CN(C)C(=O)CC(C)(C)C)c1C,inactive
14,O=C(C[C@@H]1C[C@H]2c3cc(NC(=O)Nc4ccc(C(F)(F)F)cc4)ccc3O[C@H]2[C@@H](CO)O1)NCc1cc(F)ccc1F,inactive
15,COc1ccc(S(=O)(=O)Nc2ccc3c(c2)C(=O)N([C@H](C)CO)C[C@H](C)[C@@H](CN(C)Cc2ccc(Cl)c(Cl)c2)OCCCC[C@H](C)O3)cc1,active
16,C[C@H](CO)N1C[C@H](C)[C@@H](CN(C)C(=O)Nc2ccc3c(c2)OCO3)Oc2c(NC(=O)Nc3ccc(C(F)(F)F)cc3)cccc2C1=O,active
17,C[C@@H]1CN([C@H](C)CO)C(=O)c2cc(NC(=O)Nc3ccc4c(c3)OCO4)ccc2O[C@@H](C)CCCCO[C@@H]1CN(C)Cc1ccc(C(F)(F)F)cc1,inactive
18,C[C@@H]1CCCCO[C@@H](CN(C)C(=O)Nc2ccc(F)cc2)[C@@H](C)CN([C@H](C)CO)C(=O)c2cc(NC(=O)C3CCCCC3)ccc2O1,inactive
19,Cc1cc(NC(=O)CCCC(=O)O)n(C)n1,inactive
20,C[C@H](CO)N1C[C@H](C)[C@H](CN(C)S(C)(=O)=O)Oc2ccc(NS(=O)(=O)c3ccc(F)cc3)cc2CC1=O,inactive

row,Compound,cytotoxicity call
1,C[C@@H]1CN([C@@H](C)CO)C(=O)c2cccc(NC(=O)Nc3ccc(C(F)(F)F)cc3)c2O[C@H]1CN(C)Cc1ccc(Oc2ccccc2)cc1,active
2,C[C@H](CO)N1C[C@H](C)[C@@H](CN(C)Cc2ccc(Oc3ccccc3)cc2)Oc2ccc(NC(=O)Nc3ccc(C(F)(F)F)cc3)cc2C1=O,active
3,C[C@H]1CN([C@@H](C)CO)C(=O)Cc2cc(NC(=O)Nc3ccc(Cl)c(Cl)c3)ccc2O[C@H]1CN(C)S(=O)(=O)c1ccc(Oc2ccccc2)cc1,inactive
4,C[C@@H]1CN([C@H](C)CO)C(=O)c2c(c3ccccc3n2C)-c2ccccc2CO[C@H]1CN(C)Cc1ccc(C(F)(F)F)cc1,active
5,COc1ccc(S(=O)(=O)Nc2ccc3c(c2)CC(=O)N([C@H](C)CO)C[C@H](C)[C@H](CN(C)Cc2ccc(Cl)c(Cl)c2)O3)cc1,active
6,O=C(C[C@H]1CC[C@@H]2[C@H](COC[C@H](O)CN2C(=O)Nc2ccc(Cl)c(Cl)c2)O1)NCc1ccc(Cl)c(Cl)c1,inactive
7,COc1ccc(CN(C)C[C@H]2Oc3ccc(NC(=O)Nc4ccc(C(F)(F)F)cc4)cc3C(=O)N([C@H](C)CO)C[C@H]2C)cc1,inactive
8,C[C@@H]1CN([C@H](C)CO)C(=O)Cc2cc(NC(=O)c3ccncc3)ccc2O[C@@H]1CN(C)Cc1ccc(C(=O)O)cc1,inactive
9,Cc1ccc(S(=O)(=O)N(C)C[C@H]2OCCCC[C@H](C)Oc3ccc(NC(=O)Nc4ccc(F)cc4)cc3C(=O)N([C@H](C)CO)C[C@@H]2C)cc1,inactive
10,C[C@H]1CN([C@@H](C)CO)C(=O)c2cccc(NC(=O)c3ccc(-c4nccs4)cc3)c2O[C@@H]1CN(C)Cc1ccc(C(F)(F)F)cc1,active
11,CCS(=O)(=O)N1C[C@]2(CN(C2)C(=O)Nc2c(noc2C)C)c2c(n(c3cc(ccc23)OC)C)[C@H]1CO,inactive
12,C[C@@H]1CN([C@@H](C)CO)C(=O)Cc2cc(NC(=O)Cc3cn(C)c4ccccc34)ccc2O[C@@H]1CN(C)Cc1ccc(Oc2ccccc2)cc1,inactive
13,C[C@@H]1CCCCO[C@H](CN(C)Cc2ccccc2)[C@@H](C)CN([C@@H](C)CO)C(=O)c2cc(NC(=O)NC3CCCCC3)ccc2O1,inactive
14,C[C@H](O)C#Cc1cnc2c(c1)C(=O)N([C@@H](C)CO)C[C@@H](C)[C@@H](CN(C)C(=O)Nc1ccc(C(F)(F)F)cc1)O2,inactive
15,C[C@@H]1CN([C@@H](C)CO)C(=O)Cc2cc(NC(=O)Nc3ccc(C(F)(F)F)cc3)ccc2O[C@@H]1CN(C)Cc1ccc(C(F)(F)F)cc1,active
16,O=C1c2cccc(O)c2C(=O)c2c(O)cccc21,inactive
17,C[C@@H]1CN([C@@H](C)CO)C(=O)c2cc(NS(=O)(=O)c3cccs3)ccc2O[C@@H](C)CCCCO[C@H]1CN(C)C(=O)Nc1cccc2ccccc12,inactive
18,C[C@H]1CCCCO[C@H](CN(C)C(=O)Nc2cccc3ccccc23)[C@@H](C)CN([C@@H](C)CO)C(=O)c2cc(NS(=O)(=O)c3ccc(Cl)cc3)ccc2O1,inactive
19,Cc1ccc(S(=O)(=O)N(C)C[C@H]2OCCCC[C@@H](C)Oc3ccc(NS(C)(=O)=O)cc3C(=O)N([C@H](C)CO)C[C@@H]2C)cc1,inactive
20,C[C@@H]1CCCCO[C@H](CN(C)C(=O)c2ccccc2)[C@H](C)CN([C@H](C)CO)C(=O)c2cc(NC(=O)C3CCCCC3)ccc2O1,inactive

row,Compound,cytotoxicity call
1,COCC(=O)N(C)C[C@H]1Oc2cc(C#C[C@H](C)O)ccc2S(=O)(=O)N([C@@H](C)CO)C[C@@H]1C,inactive
2,COc1ccc2c(c1)C(=O)C(=O)N2,inactive
3,O=C(N[C@@H]1CC=CC[C@H](CC(=O)N(CCO)Cc2ccccc2)C(=O)N[C@@H](Cc2ccccc2)COC1=O)OCC1c2ccccc2-c2ccccc21,inactive
4,CCc1nc2ccc(C(=O)Nc3cccc(OCC(=O)N(C)C)c3)cn2c1N(C)Cc1cc2ccccc2s1,inactive
5,C[C@@H]1CCCCO[C@@H](CN(C)C(=O)Nc2ccc(C(F)(F)F)cc2)[C@@H](C)CN([C@H](C)CO)C(=O)c2cc(NC(=O)Nc3cccc4ccccc34)ccc2O1,inactive
6,C[C@H](CO)N1C[C@H](C)[C@@H](CN(C)CC2CC2)Oc2ccc(NS(=O)(=O)c3ccccc3)cc2C1=O,inactive
7,COc1ccc(COCC23Oc4ccccc4[C@H]([C@H]2CO)n2c(c4ccccc4c(-c4ccccc4)c2=O)N3C)cc1,inactive
8,CCc1cc(=O)oc2c(C)c(O[C@@H]3O[C@H](CO)[C@@H](O)[C@H](O)[C@H]3O)ccc12,active
9,Cn1ncc2c1CCCC2=O,inactive
10,C[C@H](CO)N1C[C@H](C)[C@@H](CN(C)C(=O)Nc2cccc3ccccc23)Oc2c(NS(=O)(=O)c3cccs3)cccc2C1=O,inactive
11,C[C@@H]1CCCCO[C@@H](CN(C)S(=O)(=O)c2ccc(F)cc2)[C@@H](C)CN([C@H](C)CO)C(=O)c2cc(NC(=O)c3ccccc3)ccc2O1,inactive
12,C[C@H](CO)N1C[C@H](C)[C@H](CN(C)Cc2ccc3c(c2)OCO3)Oc2ccc(NC(=O)Nc3ccc(C(F)(F)F)cc3)cc2CC1=O,inactive
13,C[C@@H]1CCCCO[C@@H](CN(C)Cc2ccc(C(F)(F)F)cc2)[C@@H](C)CN([C@@H](C)CO)C(=O)c2cc(NC(=O)Nc3ccc4c(c3)OCO4)ccc2O1,inactive
14,COc1ccc(NC(=O)Nc2ccc3c(c2)CC(=O)N([C@H](C)CO)C[C@@H](C)[C@H](CN(C)Cc2ccc(Oc4ccccc4)cc2)O3)cc1,inactive
15,O=C1N(Cc2ccccc2)Cc2ccccc2[C@H]2OC(c3ccc(OCCCO)cc3)=N[C@@]12CCS(=O)(=O)c1ccccc1,inactive
16,O=C(OC[C@H]1O[C@@H](OC(=O)c2cc(O)c(O)c(O)c2)[C@H](O)[C@@H](OC(=O)c2cc(O)c(O)c(O)c2)[C@@H]1O)c1cc(O)c(O)c(O)c1,inactive
17,CN(C)CC#Cc1ccc([C@@H]2[C@H](CO)N3CCCCN(C(=O)CN(C)C)C[C@@H]23)cc1,inactive
18,C[C@@H]1CN([C@H](C)CO)C(=O)c2cc(NC(=O)Nc3ccc(C(F)(F)F)cc3)ccc2O[C@@H](C)CCCCO[C@@H]1CN(C)Cc1ccc(C(F)(F)F)cc1,active
19,COCCCNc1ncnc(N)c1[N+](=O)[O-],inactive
20,O=C(C[C@@H]1CC=CC[C@H](NC(=O)OCC2c3ccccc3-c3ccccc32)C(=O)OC[C@H](Cc2ccccc2)NC1=O)N[C@H](CO)Cc1ccccc1,inactive
